Source: PubChem BioAssay (NCATS)
Records with an inconclusive call do not appear. The source made the active and inactive calls. Unless noted, the call rests on the fitted dose curve; in most records, active means well fitted inhibition curve with a large enough effect; inconclusive means small, poorly fitted or top-dose-only effect; inactive means no such curve, though single readings can be large or run the other way.

Tests used:
[1] = qHTS profiling of the MIPE4 collection as inhibitors of Plasmodium falciparum (3D7) proliferation (AID 743344; call rule not given here;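 further: scaled between DMSO vehicle wells and 0.29 µM artemisinin as full inhibition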); settings: P. falciparum 3D7 in erythrocytes, SYBR Green DNA fluorescence, 72 h; at 28.5 µM unless noted
How it was run: (§1)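 Parasite DNA was quantified by SYBR Green I fluorescence (ex 485, em 535 nm) after overnight lysis in saponin/Triton buffer at room temperature. Cultures at 0.3% parasitemia and 2.5% hematocrit were first exposed to compound for 72 h at 37 C; signals were normalised to artemisinin (0.29 uM) and vehicle wells.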

[2] = qHTS profiling of the MIPE4 collection as inhibitors of Plasmodium falciparum (DD2) proliferation (AID 743345; call rule not given here); settings: P. falciparum Dd2 in erythrocytes, SYBR Green DNA, 72 h; at 28.5 µM unless noted
How it was run: as §1

[3] = qHTS profiling of the MIPE4 collection as inhibitors of Plasmodium falciparum (DD2) proliferation (Rep 2) (AID 743346; call rule not given here); settings: P. falciparum Dd2 in erythrocytes, SYBR Green DNA, 72 h; at 28.5 µM unless noted
How it was run: as §1

[4] = qHTS profiling of the MIPE4 collection as inhibitors of Plasmodium falciparum (HB3) proliferation (AID 743347; call rule not given here;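 further: plate controls were DMSO vehicle wells for no effect and artemisinin wells for full effect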); settings: P. falciparum HB3 in erythrocytes, SYBR Green DNA, 72 h; at 28.5 µM unless noted
How it was run: as §1

[5] = High-throughput drug toxicity screening in the BPDCN cell line Gen2.2 (AID 1224824; call rule not given here;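 further: cells exposed to compounds for 48 h before reading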); settings: Gen2.2 BPDCN cells; at 45.8 µM (top of the series) unless noted
How it was run: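 Gen2.2 cells, 500 per well in phenol red-free RPMI with 10% FBS, exposed to compounds 48 h at 37 C, 5% CO2; viability by CellTiter-Glo luminescence. Percent activity scaled to DMSO (100%) and 9.2 uM bortezomib final (0%).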

[6] = High-throughput drug toxicity screening in the BPDCN cell line Cal-1 (AID 1224825); settings: Cal-1 BPDCN cell viability, qHTS; at 45.8 µM (top of the series) unless noted
How it was run: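 CellTiter-Glo luminescence after 48 h compound exposure; percent activity scaled with DMSO as 100% and bortezomib (9.2 uM final) as 0%. Cal-1 cells seeded at 500/well in RPMI, 10% FBS, no phenol red.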

[7] = qHTS assay for measurement of the activity of small molecule inhibitors on Zika virus induced Caspase-3 activity in human iPSC derived neural progenitor cells (hNPCs) (AID 1224857); further: % of control where 0% means no effect; nearly all actives have a fitted effect of over 65% in size
How it was run: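 Percent inhibition of virus-induced caspase-3/7 luminescence (Caspase-Glo), scaled between uninfected cells and Zika-infected cells. hNPCs received compound 1 hr before ZIKV at 2 FFU/cell, with 6 hours infection at 37 C.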

[8] = qHTS assay for measurement of the activity of small molecule inhibitors on Zika virus induced Caspase-3 activity in human astrocytoma cells (AID 1224859);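 further: plate controls were ZIKV-infected untreated cells for no effect and uninfected cells for full effect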
How it was run: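 Luminescent caspase-3/7 read-out (30 min reagent, room temperature) in human SNB-19 cells infected 6 h with ZIKV (2 FFU/cell) after 1 h compound pre-incubation; Data were normalised to uninfected and infected wells.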

[9] = qHTS Screen of the MIPE 4.0 Collection Against Ewings Sarcoma (RDES) (AID 1259252); further: nearly all actives have a fitted effect of over 35% in size; further: potency means the concentration at half of the fitted maximal effect
How it was run: (§2)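 Log-phase cells in RPMI with 5% FBS attached for 4 h, then received compounds as a titration for 48 h at 37C, 5% CO2. Viability was read by CellTiter-Glo luminescence and normalized to DMSO and no-cell wells.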

[10] = qHTS Screen of the MIPE 4.0 Collection Against Ewings Sarcoma (TC71) (AID 1259253); further: nearly all actives have a fitted effect of over 40% in size; further: potency means the concentration at half of the fitted maximal effect
How it was run: as §2

[11] = qHTS Screen of the MIPE 4.0 Collection Against Ewings Sarcoma (EW8) (AID 1259255); further: nearly all actives have a fitted effect of over 35% in size; further: potency means the concentration at half of the fitted maximal effect;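 on viability: 100% = DMSO-treated cells and 0% = medium-only wells without cells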
How it was run: as §2

[12] = qHTS Screen of the MIPE 4.0 Collection Against Ewings Sarcoma (TC32) (AID 1259256); further: nearly all actives have a fitted effect of over 45% in size; further: potency means the concentration at half of the fitted maximal effect
How it was run: as §2

| SMILES | parasite growth, % of DMSO control [1] | parasite growth remaining, % of DMSO control (lower = more inhibition) [2] | parasite growth, % of control (lower = inhibition) [3] | growth, % of control [4] | cell viability, % of control (lower = more cytotoxic) [5] | viability (% of control) [6] | Potency [7] | Potency [8] | Potency [9] | Potency [10] | Potency [11] | Potency [12] |
| --- | --- | --- | --- | --- | --- | --- | --- | --- | --- | --- | --- | --- |
| COc1cc(C(=O)N2CCC(N3CCN(C)CC3)CC2)ccc1Nc1ncc2c(n1)N(C)c1ccccc1C(=O)N2C | 5.57% | 7.18% | 19.7% | 5.31% | 2.17% | 3.29% | inactive | inactive | 13.2 µM (active) | 4.69 µM (active) | 9.35 µM (active) | 4.18 µM (active) |
| Nc1cccc(-c2cc3c(Oc4cccc(O)c4)ncnc3[nH]2)c1 | 33.1% | 86% | 52.9% | 43.2% | 115% | 9.2% | inactive | inactive | 2.35 µM (active) | 4.18 µM (active) | 3.32 µM (active) | 2.96 µM (active) |
| O=C(Nc1nc2cccc(-c3ccc(CN4CCS(=O)(=O)CC4)cc3)n2n1)C1CC1 | 64.7% |  | 62.8% | 73.9% | 107% | 9.42% | inactive | inactive | 16.6 µM (active) | 9.35 µM (active) | 9.35 µM (active) | 8.33 µM (active) |
| Cc1c(C)n(Cc2ccc(-c3ccccc3C(=O)O)cc2)c2ccc(C(=O)N[C@@H](C)c3ccc([N+](=O)[O-])cc3)cc12 |  | 30.3% | 20.8% | 7.19% | 21.6% | 8.82% | inactive | inactive | inactive | inactive | inactive | inactive |
| CN(C)CC(C)(C)CNc1nn2c(-c3ccccc3)nnc2cc1C1CCC1 | 20% | 21.9% | 40.5% | 48.8% | 13.9% | 3.65% | inactive | inactive | 0.418 µM (active) | 1.05 µM (active) | 0.469 µM (active) | 0.469 µM (active) |
| CNC(=O)c1nn(C)c2c1C(C)(C)Cc1cnc(Nc3ccc(N4CCN(C)CC4)cc3)nc1-2 | 6.38% |  | 6.77% | 3.32% | 3.63% | 3.8% | inactive | inactive | 1.66 µM (active) | 1.87 µM (active) | 2.96 µM (active) | 2.35 µM (active) |
| Cc1cc(C(=O)N2CCN(c3cccc(Cl)c3)CC2)n(-c2ccccc2)n1 |  | 107% | 98.6% | 108% | 88.4% | 18.2% | inactive | inactive | 0.743 µM (active) | 6.62 µM (active) | 1.18 µM (active) | inactive |
| Cc1ccc2nc(NC(=O)CSc3nc4c(c(=O)n3-c3ccccc3)SCC4)sc2c1 |  | 82.9% |  | 42.3% | 120% | 15.8% | inactive | inactive | 18.7 µM (active) | 20.9 µM (active) | 16.6 µM (active) | 16.6 µM (active) |
